Data on nine compounds can be found in PubChem BioAssay (NCATS).

The nature of test [1]: Cell Viability - NIH 3T3 (AID 541).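 Further: plate controls were DMSO alone for no effect and tamoxifen positive control for full effect; nearly all actives have a fitted effect of over 25% in size.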 Conditions: NIH 3T3 cell viability, qHTS; activity change, negative = cytotoxicity: at 92.2 µM (top of the series). The method, boiled down: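 NIH 3T3 mouse embryo fibroblasts (1000 cells/well) were plated in complete medium and treated with compound for 40 hr at 37 °C. Viability was read as intracellular ATP by CellTiter-Glo luminescence; AC50 values came from Hill-equation fits of concentration-response data.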

Test [2] is described as follows: Cell Viability - LYMP2-014 (AID 983).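 Further: plate controls were DMSO only for no effect and 92 µM tetraoctylammonium bromide for full effect; nearly all actives have a fitted effect of over 50% in size.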 Put shortly: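 Human lymphoblastoid cells (2500/well) were pre-incubated 5 hr at 37 C, then exposed to compounds in complete medium for 24 hr at 37 C. Intracellular ATP was read by CellTiter-Glo luminescence after 30 min at room temperature; AC50 from Hill fits.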
Test [3] can be described thus: Cell Viability - LYMP2-024 (AID 988).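 Further: plate controls were DMSO only for no effect and 92 µM tetraoctylammonium bromide for full effect; nearly all actives have a fitted effect of over 60% in size.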 The method, boiled down:
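Human lymphoblastoid cells (2500/well) in complete medium were preincubated 5 hr at 37 C, then exposed to compounds for 24 hr at 37 C. Intracellular ATP was read by CellTiter-Glo luminescence; AC50 from Hill-equation fits of concentration-response data.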

In test [4] the target is Voltage-gated inwardly rectifying potassium channel KCNH2 (Homo sapiens) (UniProt Q12809). Put plainly: qHTS Assay for Small Molecule Inhibitors of the Human hERG Channel Activity (AID 588834).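 Further: top concentration of the series differs between compounds; on the % scale 0 is the no-effect control and ±100 the full control effect; lower thallium flux fluorescence means stronger hERG block; nearly all actives have a fitted effect of over 50% in size.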 Put shortly:
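U2OS cells transduced with hERG via BacMam (MOI ~100), plated 2000/well, loaded with FluxOR thallium dye, compound ~10 min, then stimulation buffer; fluorescence decrease read kinetically; AC50 from Hill fits.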

The nature of test [5]: qHTS assay for small molecule agonists of the antioxidant response element (ARE) signaling pathway (AID 651741; active means well fitted activation curve with a large enough effect in the signal ratio; the % refers to the signal ratio; further: % of control where 0% means no effect). The method, boiled down: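 Seeding 2,000 ARE-bla HepG2 cells per well preceded a 5 h incubation at 37 C/5% CO2 and a 16 h compound exposure at 37 C. Beta-lactamase reporter activity was then quantified by fluorescence after 2 h with LiveBLAzer B/G FRET substrate.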

The nature of test [6]: qHTS assay for small molecule disruptors of the mitochondrial membrane potential - 5 hr assay (AID 651755; calls by dose curve; further: on the % scale 0 is the no-effect control and ±100 the full control effect; nearly all actives have a fitted effect of over 40% in size). The method, boiled down:
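HepG2, 2,000 cells/well, overnight attach; cpd or DMSO 5 hr, 37C/5% CO2; Mito-MPS 30 min 37C; fluor 490/535 + 540/590 nm.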

Test [7] in a line: qHTS assay for environmental chemicals that activate the Aryl hydrocarbon Receptor (AhR) signaling pathway (AID 651777). Further: nearly all actives have a fitted effect of over 15% in size. Further: potency means the concentration at half of the fitted maximal effect. On activation: % of control where 0% means no effect. Conditions: 1A2-DRE human hepatoma cells, luciferase, 24 h; activation: stronger effect = higher value. Put shortly:
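Measured luciferase activity, read 30 min after One-Glo addition at room temperature, from human hepatoma cells bearing a dioxin response element–CYP1A2 promoter reporter and exposed to compound for 24 hr at 37 C.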

The nature of test [8]: Cell Viability - H-4-II-E (AID 543). Further: on the % scale 0 is the no-effect control and ±100 the full control effect; nearly all actives have a fitted effect of over 35% in size. The method, boiled down: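 Rat hepatoma H-4-II-E cells (1500/well) were plated, incubated 5 hr at 37 °C, then exposed to compounds for 40 hr at 37 °C. Cellular ATP was read by CellTiter-Glo luminescence; AC50 came from Hill-equation fits of concentration-response data.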
A short description of test [9]: MultiTox-Fluor Cytotoxicity Assay - LYMP1-001 - Live Cells (AID 947).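 Further: 0% = DMSO only and full inhibition = tetraoctylammonium bromide control.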
Test [10] in a line: Cell Viability - LYMP2-018 (AID 985).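 Further: compound exposure lasted 24 hr at 37 °C; plate controls were DMSO only for no effect and tetraoctylammonium bromide at 92 µM for full effect; nearly all actives have a fitted effect of over 50% in size.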 Put shortly:
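Human lymphoblastoid cells (2500/well) were pre-incubated 5 hr at 37 C, then exposed to compounds for 24 hr at 37 C in complete medium. Viability was read as intracellular ATP by CellTiter-Glo luminescence; AC50 values came from Hill-equation fits.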

In test [11] the target is Estrogen receptor (Homo sapiens) (UniProt P03372). Kind of test: qHTS assay for small molecule antagonists of estrogen receptor alpha signaling (AID 588513; active means well fitted curve in the direction sought with a large enough effect in the signal ratio, with a control signal flat, not every such curve was filed as active; the % refers to the signal ratio; further: on the % scale 0 is the no-effect control and ±100 the full control effect). Put shortly:
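ER-alpha-UAS-bla GripTite HEK 293 cells in medium with 2% charcoal/dextran-treated FBS were preincubated 4 h at 37 C, dosed with compound (1:2 titration), stimulated with 0.5nM 17-beta-estradiol for 18 h, then read by CCF4 beta-lactamase fluorescence.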

For test [12] the target is unchanged. Put plainly: qHTS assay for small molecule agonists of estrogen receptor alpha signaling (AID 588514; calls by dose curve;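 further: 0% = vehicle only and 100% = reference agonist; nearly all actives have a fitted effect of over 70% in size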). The method, boiled down:
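ER-alpha-UAS-bla GripTite HEK 293 cells in medium with 2% charcoal/dextran-treated FBS were treated with compound titrations at 37 C for 18 hrs; beta-lactamase reporter read by CCF4 fluorescence after 2 hrs at RT.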

The target in test [13] is Glucocorticoid receptor (Homo sapiens) (UniProt P04150). Put plainly: qHTS assay for small molecule agonists of glucocorticoid receptor signaling (AID 588532; active means well fitted curve in the direction sought with a large enough effect in the signal ratio, with a control signal flat; the % refers to the signal ratio;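 further: 100% = dexamethasone at 0.1 µM and 0% = DMSO only wells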). The note with it: HeLa MMTV-bla, beta-lactamase ratio, agonist, 18 h; stronger effect = higher value; percent of dexamethasone control, DMSO zero. Put shortly:
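Using MMTV-bla HeLa cells in medium with 1% stripped FBS and 25 mM HEPES, compounds were titrated and incubated overnight-length (18 h). Beta-lactamase cleavage of CCF4 was quantified by dual-emission fluorescence.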

For test [14] the target is unchanged. Kind of test: qHTS assay for small molecule antagonists of glucocorticoid receptor signaling (AID 588533; active means well fitted inhibition curve with a large enough effect in the signal ratio, with a control signal flat, not every such curve was filed as active; the % refers to the signal ratio;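 further: cells stimulated with 2 nM dexamethasone as agonist; on the % scale 0 is the no-effect control and ±100 the full control effect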). The method, boiled down: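 Antagonist-mode qHTS: compound titrations added to GRE-bla HeLa cells, then dexamethasone 2 nM final; 18 h, 37 C. CCF4 FRET fluorescence normalized to dexamethasone and DMSO; IC50 from Hill fit.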
For test [15], the target named is Peroxisome proliferator-activated receptor delta (Homo sapiens) (UniProt Q03181). Kind of test: qHTS assay for small molecule agonists of peroxisome proliferator-activated receptor delta signaling (AID 588534; calls by dose curve;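 further: 0% = DMSO basal wells and 100% = positive control agonist at 10 µM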). Put shortly:
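Cell-based beta-lactamase reporter assay run in agonist mode: cells seeded and incubated 5 hrs at 37 C, compounds added and incubated 18 hrs at 37 C. CCF4 dye fluorescence read after 2 hrs at RT; EC50 and efficacy from Hill fits.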

Test [16] deals with Peroxisome proliferator-activated receptor gamma (Homo sapiens) (UniProt P37231). Kind of test: qHTS assay for small molecule agonists of peroxisome proliferator-activated receptor gamma signaling (AID 588536; active means well fitted curve in the direction sought with a large enough effect in the signal ratio, with a control signal flat, not every such curve was filed as active; the % refers to the signal ratio;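 further: 0% = DMSO basal wells and 100% = rosiglitazone at 2 µM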). Put shortly: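 HEK293 UAS-bla reporter line, 1% charcoal/dextran FBS; titration, 16 h, 37 C; CCF4 loading 2 h RT; fluorescence 460/530 nm. Normalized to rosiglitazone 2 uM = 100%, DMSO = 0%.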
Chain of Peroxisome proliferator-activated receptor gamma (Homo sapiens) (P37231 whole entry, looked up): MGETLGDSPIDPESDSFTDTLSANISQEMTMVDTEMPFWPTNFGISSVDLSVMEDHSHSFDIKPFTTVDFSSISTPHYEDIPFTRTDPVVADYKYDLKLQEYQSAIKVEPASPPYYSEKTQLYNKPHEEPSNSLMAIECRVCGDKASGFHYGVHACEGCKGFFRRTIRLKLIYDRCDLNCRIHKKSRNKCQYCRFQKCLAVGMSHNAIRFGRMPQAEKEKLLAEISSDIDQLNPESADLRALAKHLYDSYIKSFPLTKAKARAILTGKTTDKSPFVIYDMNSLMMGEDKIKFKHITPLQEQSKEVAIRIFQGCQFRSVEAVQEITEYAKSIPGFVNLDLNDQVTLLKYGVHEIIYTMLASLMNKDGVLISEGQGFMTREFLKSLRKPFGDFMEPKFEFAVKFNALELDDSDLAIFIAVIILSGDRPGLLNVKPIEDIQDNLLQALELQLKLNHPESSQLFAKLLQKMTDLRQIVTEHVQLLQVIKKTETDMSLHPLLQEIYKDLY

Test [17] in a line: qHTS assay for small molecule activators of the nuclear factor-kappa B (NF-kB) signaling pathway (AID 651749; active means well fitted activation curve with a large enough effect in the signal ratio; the % refers to the signal ratio; further: % of control where 0% means no effect). The note with it: NF-kB-bla ME-180 cells, beta-lactamase FRET ratio, 16 h; stronger effect = higher value. Put shortly: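 Stably transfected ME-180 line; NF-kB response element upstream of beta-lactamase. Treatment: compound or DMSO, 16 hr. Detection: fluorescent FRET substrate.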

Test [18] in a line: qHTS assay for small molecule antagonists of peroxisome proliferator-activated receptor delta signaling (AID 588535; active means well fitted inhibition curve with a large enough effect in the signal ratio, with a control signal flat, not every such curve was filed as active; the % refers to the signal ratio;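 on max response: cells co-treated with a PPAR-delta agonist as stimulator during compound exposure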). Conditions: HEK293T PPARd-UAS-bla, beta-lactamase FRET ratio, 18 h; 460 nm channel. The method, boiled down: (§1)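 Cell-based beta-lactamase assay in antagonist mode: 4000 HEK293T PPAR-delta-UAS-bla cells per well, 5 hr preincubation then 18 hr compound incubation at 37 C. IC50 obtained by Hill equation fitting.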

The target of test [19] is Peroxisome proliferator-activated receptor delta (Homo sapiens) (UniProt Q03181). The test is described as above. Put shortly: as §1
Chain of Peroxisome proliferator-activated receptor delta (Homo sapiens) (Q03181 whole entry, looked up): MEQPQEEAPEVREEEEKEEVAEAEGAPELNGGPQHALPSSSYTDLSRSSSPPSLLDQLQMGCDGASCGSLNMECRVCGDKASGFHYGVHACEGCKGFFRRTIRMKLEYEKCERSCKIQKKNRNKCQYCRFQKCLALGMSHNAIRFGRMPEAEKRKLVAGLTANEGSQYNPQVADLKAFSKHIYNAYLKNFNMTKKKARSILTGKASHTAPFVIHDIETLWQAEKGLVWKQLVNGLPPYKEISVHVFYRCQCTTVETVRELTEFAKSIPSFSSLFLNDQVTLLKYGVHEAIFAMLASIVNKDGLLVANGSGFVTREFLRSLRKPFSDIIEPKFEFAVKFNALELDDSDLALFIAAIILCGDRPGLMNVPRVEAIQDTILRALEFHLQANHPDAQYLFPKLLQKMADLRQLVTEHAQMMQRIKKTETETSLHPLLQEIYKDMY
The target in test [20] is Peroxisome proliferator-activated receptor gamma (Homo sapiens) (UniProt P37231). Put plainly: qHTS assay for small molecule antagonists of peroxisome proliferator-activated receptor gamma signaling (AID 588537; active means well fitted inhibition curve with a large enough effect in the signal ratio, with a control signal flat, not every such curve was filed as active; the % refers to the signal ratio;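 further: reporter cells co-stimulated with 50 nM rosiglitazone agonist during compound treatment; % of control where 0% means no effect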). Put shortly:
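Inhibitors of agonist-stimulated UAS-bla reporter activity were sought in HEK293 cells; rosiglitazone (50 nM) defined full signal and DMSO baseline. Curves fitted to Hill model gave IC50 and efficacy.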

Values joined by “and” are separate entries in the source; they are usually repeats but may differ in a detail not shown here. Equal values may be shown once. Inconclusive results are not listed. Active and inactive are the calls of the source. Unless noted, the call rests on the fitted dose curve; in most records, active means well fitted curve in the direction sought with a large enough effect; inconclusive means small, poorly fitted or top-dose-only effect, or another doubt; inactive means no such curve, though single readings can be large; an effect the other way counts as inactive or inconclusive.

Chain of Glucocorticoid receptor (Homo sapiens) (P04150 whole entry, looked up): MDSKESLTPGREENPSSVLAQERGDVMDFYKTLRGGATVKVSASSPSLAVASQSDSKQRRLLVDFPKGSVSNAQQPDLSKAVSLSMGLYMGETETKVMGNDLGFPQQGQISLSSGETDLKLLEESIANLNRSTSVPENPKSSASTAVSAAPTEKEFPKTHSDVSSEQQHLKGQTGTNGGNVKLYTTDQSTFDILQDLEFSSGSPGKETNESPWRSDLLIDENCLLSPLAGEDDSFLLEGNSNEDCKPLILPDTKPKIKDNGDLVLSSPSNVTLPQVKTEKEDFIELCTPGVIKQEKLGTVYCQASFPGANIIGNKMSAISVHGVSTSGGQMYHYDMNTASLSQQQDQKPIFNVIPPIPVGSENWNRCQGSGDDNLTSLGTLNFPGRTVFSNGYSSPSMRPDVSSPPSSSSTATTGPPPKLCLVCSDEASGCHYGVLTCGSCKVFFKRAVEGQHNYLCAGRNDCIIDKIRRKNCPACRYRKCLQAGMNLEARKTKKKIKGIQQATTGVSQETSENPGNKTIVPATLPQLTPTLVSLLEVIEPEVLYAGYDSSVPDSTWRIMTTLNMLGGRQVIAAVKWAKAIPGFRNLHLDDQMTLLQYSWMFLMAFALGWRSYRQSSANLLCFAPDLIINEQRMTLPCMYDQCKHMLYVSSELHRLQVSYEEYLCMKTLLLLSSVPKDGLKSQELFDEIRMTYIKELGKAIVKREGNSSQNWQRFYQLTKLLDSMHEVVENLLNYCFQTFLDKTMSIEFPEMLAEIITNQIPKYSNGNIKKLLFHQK
Chain of Estrogen receptor (Homo sapiens) (P03372 whole entry, looked up): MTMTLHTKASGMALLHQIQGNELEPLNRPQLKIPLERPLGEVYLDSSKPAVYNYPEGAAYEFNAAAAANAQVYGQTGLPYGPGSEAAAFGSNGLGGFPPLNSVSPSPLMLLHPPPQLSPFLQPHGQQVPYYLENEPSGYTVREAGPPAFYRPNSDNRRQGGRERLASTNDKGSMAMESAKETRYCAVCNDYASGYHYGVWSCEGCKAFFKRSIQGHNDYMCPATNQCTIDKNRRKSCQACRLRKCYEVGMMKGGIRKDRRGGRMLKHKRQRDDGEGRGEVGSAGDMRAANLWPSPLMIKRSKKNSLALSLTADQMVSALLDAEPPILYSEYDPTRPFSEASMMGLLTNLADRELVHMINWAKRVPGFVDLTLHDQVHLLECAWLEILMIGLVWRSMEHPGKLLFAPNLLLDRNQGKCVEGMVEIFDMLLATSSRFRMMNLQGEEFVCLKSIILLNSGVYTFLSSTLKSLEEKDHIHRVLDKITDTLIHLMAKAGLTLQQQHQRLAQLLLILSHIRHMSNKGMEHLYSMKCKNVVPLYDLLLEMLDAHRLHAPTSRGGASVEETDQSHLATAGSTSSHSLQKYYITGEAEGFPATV
Chain of Voltage-gated inwardly rectifying potassium channel KCNH2 (Homo sapiens) (Q12809 whole entry, looked up): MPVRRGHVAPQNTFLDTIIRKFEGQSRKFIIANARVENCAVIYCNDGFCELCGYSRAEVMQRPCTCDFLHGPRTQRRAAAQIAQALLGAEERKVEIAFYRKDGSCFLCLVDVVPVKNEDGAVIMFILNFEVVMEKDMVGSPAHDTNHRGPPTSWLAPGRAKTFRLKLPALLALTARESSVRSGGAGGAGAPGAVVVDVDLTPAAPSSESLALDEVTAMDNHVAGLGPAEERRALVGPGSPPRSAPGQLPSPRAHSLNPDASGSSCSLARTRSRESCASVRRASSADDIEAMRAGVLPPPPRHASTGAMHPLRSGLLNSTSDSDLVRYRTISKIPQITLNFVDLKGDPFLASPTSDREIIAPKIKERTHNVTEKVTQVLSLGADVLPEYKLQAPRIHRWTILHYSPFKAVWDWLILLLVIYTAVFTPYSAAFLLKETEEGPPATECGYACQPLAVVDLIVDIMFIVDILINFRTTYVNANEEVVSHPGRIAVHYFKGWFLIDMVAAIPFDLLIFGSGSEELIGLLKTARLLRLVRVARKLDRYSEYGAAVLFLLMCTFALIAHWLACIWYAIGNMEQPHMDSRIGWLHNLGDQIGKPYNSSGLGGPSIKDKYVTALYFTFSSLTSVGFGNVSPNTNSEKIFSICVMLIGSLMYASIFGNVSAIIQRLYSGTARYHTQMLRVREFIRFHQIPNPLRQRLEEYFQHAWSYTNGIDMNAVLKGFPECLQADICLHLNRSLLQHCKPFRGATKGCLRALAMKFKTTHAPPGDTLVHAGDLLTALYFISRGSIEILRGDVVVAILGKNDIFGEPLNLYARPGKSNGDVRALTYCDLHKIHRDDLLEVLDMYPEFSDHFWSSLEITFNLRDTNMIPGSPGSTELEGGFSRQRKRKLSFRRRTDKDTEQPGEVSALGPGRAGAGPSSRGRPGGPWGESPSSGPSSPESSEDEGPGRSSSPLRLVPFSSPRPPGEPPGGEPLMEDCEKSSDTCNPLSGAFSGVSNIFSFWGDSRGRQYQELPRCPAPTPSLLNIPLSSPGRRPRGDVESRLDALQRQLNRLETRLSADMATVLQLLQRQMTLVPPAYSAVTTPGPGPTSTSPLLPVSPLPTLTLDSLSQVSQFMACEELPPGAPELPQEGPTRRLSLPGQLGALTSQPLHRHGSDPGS

For `CC(=O)[O-].CC(=O)[O-].CC(=O)[O-].[Cr+3]`, the Potency result in test [1], in test [2], in test [3], in test [4], in test [5] and in test [6] was “inactive” throughout. The activation in test [7] was -2.21% (inactive).

Take `ClP(Cl)(Cl)(Cl)Cl`: the Potency entry in test [8], in test [2], in [10], in test [3], in test [11] and in [12] was “inactive” each time. For the same compound, the Potency entry in [4], in test [5] and in test [6] was “inactive” throughout. For the same compound, the call in test [9], in test [14], in test [15] and in [16] was inactive. Further, the activation in [13] was -4.5% (inactive); in test [17] it was -0.207% (inactive); in [7], -0.379% (inactive).

Regarding `Cc1cc(-c2cc(C)c(N)c(C)c2)cc(C)c1N`, the Potency entry in test [1], in test [8], in test [2], in test [10], in [3] and in [11] was “inactive” each time. The Potency entry in [12] and in test [6] was “inactive” in each case. Moreover, the compound was classed as inactive in test [9], in [15], in test [19] and in test [16]. The activation is -0.885% (inactive) in test [13] and 0.737% (inactive) in test [17]. Besides, in test [18], the max response is 7.84%. Also, the Potency in test [7] is 10 µM (active).

In the case of `Clc1cccc(Cl)c1Cl`, the Potency result in test [1], in test [8], in test [2], in [10], in test [20] and in [4] was “inactive” in each case. In addition, the Potency result in test [5] is “inactive”. The activation in [13] is -0.532% (inactive); in test [17], -0.304% (inactive) and 0.362% (inactive); in test [7] it was -1.51% (inactive) and 0.659% (inactive). The compound was classed as inactive in test [14], in [15], in test [19] and in test [16]. The max response in test [18] is -24.3%.

In the case of `Nc1cc(Cl)ccc1Cl`, the Potency entry in test [1], in test [8], in test [2], in [10], in test [3] and in test [4] was “inactive” in each case. Further, the activation in test [13] is -3.66% (inactive). The outcome in test [14] and in test [15] was inactive.

As for `CC(=O)NNc1ccccc1`, the Potency result in [1], in test [8], in test [2], in [10], in test [3] and in test [4] was “inactive” in each case. For the same compound, the Potency entry in [6] was “inactive”. The result in [9] and in test [19] was inactive. The max response in [18] stood at 50%. Further, the activation in [7] was 2.76% (inactive).

As for `CC(Cl)(Cl)Cl`, the outcome in [9], in [15], in test [19] and in test [16] was inactive. For the same compound, the Potency result in [2], in test [10], in test [3], in test [20], in test [4] and in test [5] was “inactive” in each case. In test [6], the Potency entry is “inactive”. Besides, the max response in [18] is -34.9% and 9.34%. Besides, the activation in [17] was -0.312% (inactive) and 0.328% (inactive); in test [7], -0.393% (inactive) and 0.414% (inactive).

As for `N#CCCC#N`, the Potency entry in [1], in test [8], in [2], in [10], in test [3] and in [11] was “inactive” each time. The Potency result in [12], in test [4] and in test [5] was “inactive” throughout. Besides, the compound was called inactive in test [9], in [15], in test [19] and in test [16]. The max response in test [18] amounted to 18.6%. For the same compound, the results for the activation in test [17] and in test [7] were 0.61% (inactive) and 0.758% (inactive), respectively.

As to `S=C1NCCN1`, the Potency entry in test [8], in [2], in test [10], in test [3], in test [20] and in [4] was “inactive” each time. Besides, the outcome in test [16] was inactive. Further, the activation is 0.43% (inactive) and 0.618% (inactive) in test [17]; 4.55% (inactive) and -3.06% (inactive) in [7].
